Test results reported in paper PMC4336329 (PLoS ONE, 2015).
Out of some 310,000 compounds screened, about 14,000 (4.5%) showed an effect of 50% or more. Effects have a minus sign here. Many of the other results were omitted from the sample, so strong results are more common in it than they were.

target: human ether-à-go-go-related gene (hERG) potassium channel (human, UniProt Q12809); experiment: primary screen, population patch clamp on CHO cells stably expressing hERG; higher = less effect of the substance
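Also: peak tail current of the secondary pulse compared with the same well before compound.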

Sequence of human ether-à-go-go-related gene (hERG) potassium channel (Q12809 whole entry, looked up): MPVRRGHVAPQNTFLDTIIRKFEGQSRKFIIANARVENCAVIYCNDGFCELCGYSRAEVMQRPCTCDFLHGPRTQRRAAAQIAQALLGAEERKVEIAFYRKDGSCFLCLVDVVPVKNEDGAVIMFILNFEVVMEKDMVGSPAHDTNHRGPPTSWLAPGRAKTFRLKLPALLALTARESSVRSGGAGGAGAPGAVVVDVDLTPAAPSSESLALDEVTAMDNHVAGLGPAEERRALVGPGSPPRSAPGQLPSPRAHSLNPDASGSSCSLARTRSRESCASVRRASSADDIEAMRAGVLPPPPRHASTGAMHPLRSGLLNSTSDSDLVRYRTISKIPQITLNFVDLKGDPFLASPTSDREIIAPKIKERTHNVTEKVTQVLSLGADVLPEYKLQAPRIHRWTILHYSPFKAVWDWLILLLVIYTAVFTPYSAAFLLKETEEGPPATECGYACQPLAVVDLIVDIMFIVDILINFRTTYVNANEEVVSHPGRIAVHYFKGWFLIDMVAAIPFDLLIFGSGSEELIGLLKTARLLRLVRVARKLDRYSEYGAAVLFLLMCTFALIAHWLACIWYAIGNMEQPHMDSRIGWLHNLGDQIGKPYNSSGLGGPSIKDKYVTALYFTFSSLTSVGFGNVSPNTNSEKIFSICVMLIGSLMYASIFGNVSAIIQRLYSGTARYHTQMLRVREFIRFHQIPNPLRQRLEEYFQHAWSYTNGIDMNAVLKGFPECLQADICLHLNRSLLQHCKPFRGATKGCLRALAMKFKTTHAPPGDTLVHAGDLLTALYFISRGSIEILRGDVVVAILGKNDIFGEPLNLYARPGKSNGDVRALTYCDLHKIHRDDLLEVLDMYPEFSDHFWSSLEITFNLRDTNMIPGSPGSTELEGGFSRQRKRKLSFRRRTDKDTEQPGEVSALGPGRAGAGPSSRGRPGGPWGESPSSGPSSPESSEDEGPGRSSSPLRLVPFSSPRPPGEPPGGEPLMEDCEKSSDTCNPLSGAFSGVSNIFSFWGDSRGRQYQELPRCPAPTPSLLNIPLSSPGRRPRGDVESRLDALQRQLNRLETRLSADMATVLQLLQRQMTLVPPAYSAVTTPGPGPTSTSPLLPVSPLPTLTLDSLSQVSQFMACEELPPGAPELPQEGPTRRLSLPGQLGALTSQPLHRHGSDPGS

| SMILES | hERG current change (%, negative = inhibition) at 10uM [%] |
| --- | --- |
| CCCn1c(N)c(C(=O)CSc2nnc(Cc3cccs3)n2C2CC2)c(=O)n(C)c1=O | -0.534 |
| CC1(CCc2ccc3c(c2)OCO3)NC(=O)c2ccccc2N1 (stereo not shown) | -7.78 |
| O=C1CCN(C(=O)CCCn2c(=O)oc3ccccc32)CC1 | 17 |
| O=C(CSc1nc(-c2ccccc2)c(-c2ccccc2)[nH]1)NCc1ccco1 | -1.63 |
| CCN1CCN(CCOc2cccc(Oc3ccccc3)c2)CC1.O=C(O)C(=O)O | -61.1 |
| Br.CCOC(=O)CN1C2=NCCN2c2ccccc21 | 18.1 |
| Cl.OC(COCc1ccc(Cl)cc1)CN1CCN(c2ccccn2)CC1 (stereo not shown) | -66.4 |
| CN1CCN(CCCN(Cc2ccco2)C(=S)Nc2ccc(Cl)cc2)CC1 | -69.6 |
| COC(=O)c1ccc(S(=O)(=O)N2CCC(c3nc4ccccc4o3)CC2)cc1 | 1.99 |
| Cc1ccc(NC(=O)Cn2ncc3c([nH]c4ccccc43)c2=O)cc1Cl | 21.4 |
| CN(c1ccccc1)S(=O)(=O)c1ccc(C(=O)NCCc2ccc(F)cc2)cc1 | -21.1 |
| O=C(CSc1nnc(-c2ccco2)n1-c1ccccc1)NCCc1ccccc1 | -69.4 |
| COc1ccc(C2=NS(=O)(=O)N(C)C(C(=O)NC(C)c3ccccc3)=C2)cc1 (stereo not shown) | -23.8 |
| O=C(NCc1ccccc1)NS(=O)(=O)c1ccccc1Cl | -4.3 |
| Cc1cc(C(=O)N2CCC(C)CC2)on1 | 1.18 |
| Cl.O=C(OCCN1CCCCC1)c1cccc(Cl)c1 | -30.6 |
| CNC(=O)NC(=O)COC(=O)c1ccc(-n2c(C)ccc2C)cc1 | -7.41 |
| C/C(=N\NC(=O)C(C)Sc1ccccc1)c1ccc([N+](=O)[O-])cc1 (stereo not shown) | -3.27 |
| N#CC(Cc1ccccc1OC(F)F)c1nc2ccccc2[nH]1 (stereo not shown) | -16.2 |
| O=C(Nc1ccc(CN2CCOCC2)cc1)c1cc2ccccc2o1 | -50.2 |
| O=C(Cn1ncc2c([nH]c3ccccc32)c1=O)NCC1CCN(Cc2ccccc2F)CC1 | -44.2 |
| Cc1ccccc1C(=O)NC(=S)NCc1cccnc1 | 31.9 |
| COCCOC1CCN(C(=O)C2CCC(=O)N(Cc3cccc(F)c3)C2)CC1 (stereo not shown) | 20.1 |
| COc1ccc(C(=O)NCCN2CCCC2)cc1.Cl | 3.56 |
| CCc1ccc(CN2CCC(n3nccc3NC(=O)c3ccccc3Cl)CC2)cc1 | -84.4 |
| O=[N+]([O-])c1ccc(N2CCN(CC3CCCCC3)CC2)cc1 | -63 |

| SMILES | hERG current change (%, negative = inhibition) at 10uM [%] |
| --- | --- |
| O=[N+]([O-])c1ccc(-c2nc(NCC3CCCO3)c3ccccc3n2)cc1 (stereo not shown) | 12.3 |
| COc1ccc(-c2ccc(=O)n(CC(=O)Nc3nnc(C(C)C)s3)n2)cc1OC | 11.9 |
| CCN(CC(=O)NCc1ccc(Cl)cc1)C(=O)C(C)Sc1ccccc1 (stereo not shown) | -33.8 |
| Cc1ccc(CCNC(=O)C2CC(c3ccccc3[N+](=O)[O-])=NO2)cc1 (stereo not shown) | -20.7 |
| COc1ccc(OC(C)C(=O)N2CCC(C)CC2)cc1 (stereo not shown) | -5.47 |
| CCCOc1ccccc1-c1nc2c([nH]1)c(=O)[nH]c(=O)n2C | 8.5 |
| CC(C)Cn1nc(C(=O)Nc2cccc(S(=O)(=O)N3CCCC3)c2)c2ccccc2c1=O | -7.01 |
| Cc1ccc(OCCNC(=O)Cc2ccc(S(=O)(=O)N3CCOCC3)s2)cc1 | -24 |
| CS(=O)(=O)Nc1ccc(C(=O)N2CCN(c3ccccc3)CC2)cc1 | -61.9 |
| O=[N+]([O-])c1ccc(N2CCN(C(=S)NC3CCCCC3)CC2)cc1 | -53 |
| COc1ccc(NC(=O)CSc2nc3ccccc3c(=O)n2CCCN2CCC(C)CC2)c(OC)c1 | -81.6 |
| O=C(CN(Cc1ccco1)C(=O)Cn1nnc(-c2cccs2)n1)NCc1ccccc1 | -51.7 |
| OCCC1CN(Cc2cnc(N3CCCC3)s2)CCN1Cc1ccccc1 (stereo not shown) | -0.21 |
| COc1ccc(NC(=O)c2ccccc2NC(=O)c2ccco2)c(OC)c1 | -73.4 |
| CCn1cc(C(=O)NCCC(C)C)c(=O)c2cc(S(=O)(=O)N3CCCCC3)ccc21 | -7.53 |
| CCc1ccc(-c2csc3ncn(Cc4ccc(C(=O)O)cc4)c(=O)c23)cc1 | 4.9 |
| Cc1ccc(NC2CCCN(C(=O)c3ccc(F)cc3)C2)cc1C (stereo not shown) | -9.71 |
| C=CCN1C(=O)c2ccc(C(=O)N(C)CC(=O)Nc3ccccc3Br)cc2C1=O | 4.17 |
| CCC1(c2ccc(F)cc2)NC(=O)N(CC(=O)N2CC(=O)Nc3ccccc32)C1=O (stereo not shown) | -5.52 |
| O=C(NCCCN1CCCC1=O)c1cccc(S(=O)(=O)Nc2ccc(F)cc2)c1 | -24.5 |
| COc1ccc(S(=O)(=O)N2CCc3ccccc32)cc1C(=O)Nc1ccc(C(N)=O)cc1 | 9.8 |
| CN(C)C(=O)c1cn(-c2ccccc2)nc1-c1cc2ccccc2o1 | -10.3 |
| OCCC1CN(Cc2nc3ccccc3s2)CCN1C1CCCCC1 (stereo not shown) | -60 |
| COc1ccc(CNC(=O)C2CCCN(S(=O)(=O)c3ccc(-n4cnnn4)cc3)C2)cc1 (stereo not shown) | -8.97 |
| Cc1cc(C(C)(C)C)ccc1OCCCCN1CCCC1 | -40 |
| COc1ccc(CCNC(=O)C2CCN(C(=O)c3ccc(F)cc3)CC2)cc1 | 10.2 |
